From PubChem BioAssay (NCI)
Compounds without any hit were thinned out: in the full panel of roughly 79,000, 15% have a hit. Unmarked numbers belong to inactive results. Activity calls are given as the source filed them. No stated cut-off is given here; in the data, active means growth inhibition above about 70%; inactive means the rest.

What was measured:
[1] = NCI Yeast Anticancer Drug Screen. Data for the rad50 strain (AID 155);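 further: 0% = growth of vehicle-only cultures of the same strain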; settings: S. cerevisiae rad50 strain growth inhibition, active compounds read high
In short: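 A DNA repair-deficient yeast mutant serves as the test organism; compound-induced growth inhibition is calculated against vehicle-treated cells.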

[2] = NCI Yeast Anticancer Drug Screen. Data for the mec2-1 strain (AID 157); settings: S. cerevisiae mec2-1 strain, active compounds read high
In short: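 Mutant yeast (mec2-1) grown with compound; growth inhibition relative to vehicle control reported.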

[3] = NCI Yeast Anticancer Drug Screen. Data for the sgs1 mgt1 strain (AID 161);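 further: 0% = growth of cultures given vehicle only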; settings: S. cerevisiae sgs1 mgt1 strain, active compounds read high
In short: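 This yeast growth screen uses a strain with defined DNA-repair lesions; compound-treated growth is compared with vehicle-treated growth.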

[4] = NCI Yeast Anticancer Drug Screen. Data for the cln2 rad14 strain (AID 165);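 further: 0% = growth equal to vehicle treated cultures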; settings: S. cerevisiae cln2 rad14 strain, active compounds read high
In short: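 Readout is yeast growth inhibition versus vehicle-treated controls, using a strain with cln2 and rad14 alterations exposed to compound.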

[5] = NCI Yeast Anticancer Drug Screen. Data for the bub3 strain (AID 167); settings: S. cerevisiae bub3 mutant strain, active compounds read high
In short: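 Inhibition values come from growth of compound-treated mutant yeast normalised to vehicle-treated controls.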

[6] = NCI Yeast Anticancer Drug Screen. Data for the mlh1 rad18 strain (AID 175); settings: S. cerevisiae mlh1 rad18 strain growth inhibition, active compounds read high
In short: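 Genetically defined yeast (DNA repair-deficient) exposed to compounds; growth inhibition determined relative to vehicle.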

[7] = at 5.0 µM (retest, dose inferred, filed as 0.5)
[8] = at 50.0 µM (retest, dose inferred, filed as 5.0)

Structure (SMILES)	growth inhibition [1, 7]	growth inhibition [1, 8]	growth inhibition ([1]; at 50.0 µM)	growth inhibition [2, 7]	growth inhibition [2, 8]	growth inhibition ([2]; at 50.0 µM)	growth inhibition [3, 7]	growth inhibition [3, 8]	growth inhibition ([3]; at 50.0 µM)	growth inhibition [4, 7]	growth inhibition [4, 8]	growth inhibition ([4]; at 50.0 µM)	growth inhibition [5, 7]	growth inhibition [5, 8]	growth inhibition ([5]; at 50.0 µM)	growth inhibition [6, 7]	growth inhibition [6, 8]	growth inhibition ([6]; at 50.0 µM)
COc1ccccc1NC(=O)CC(=O)N1N=C(C)C(N=Nc2ccc(I)cc2)C1=O (centres undefined)	5%	36%	93% (active)	6%	30%	11.1%	6%	28%	83.1% (active)	2%	20%	-39.5%	5%	41%	33%	2%	41%	85.6% (active)
CC(=O)Oc1ccc(-c2ccccc2)cc1Br	8%	99% (active)	93.6% (active)	-27%	98% (active)	96.2% (active)	6%	97% (active)	91.5% (active)	7%	95% (active)	85.1% (active)	10%	98% (active)	94.2% (active)	11%	99% (active)	98.1% (active)
CCN(CC)CCCCCCNc1cc(Cl)cc2cccnc12	18%	71% (active)	91.6% (active)	14%	64%	89.9% (active)	28%	94% (active)	97.5% (active)	26%	68%	97% (active)	42%	79% (active)	85.4% (active)	27%	84% (active)	97.5% (active)
[O-][n+]1onc2ncccc21	34%	98% (active)	99.1% (active)	38%	99% (active)	99.5% (active)	54%	99% (active)	99.2% (active)	33%	99% (active)	99.2% (active)	66%	98% (active)	99.2% (active)	63%	99% (active)	99.3% (active)
NNC(=S)N/N=C(/C(=O)Nc1ccc(Cl)c(Cl)c1)C(C1OC(=O)c2ccccc21)[N+](=O)[O-] (centres undefined)	27%	44%	26.6%	20%	39%	4.45%	9%	59%	34.4%	31%	48%	23.4%	28%	62%	32.5%	20%	44%	29.8%
CC(C)(C)c1ccc(-c2nc3ccccc3c(=O)o2)cc1	-3%	20%	55.7%	-1%	41%	53.1%	14%	74% (active)	87.2% (active)	-2%	40%	61%	-1%	86% (active)	89.8% (active)	-3%	55%	85% (active)
C=C1C(C2(C)C(OC(C)=O)CC(=O)OC(C)(COC(C)=O)C2CC(=O)OC)C(OC=O)C(OC(=O)C(O)C(C)CC)C2(C)C(c3ccoc3)CC(=O)C12O (centres undefined)	-15%	-28%	76.9% (active)	-5%	-16%	68.7%	4%	-32%	57.5%	-6%	0%	81.5% (active)	-36%	-23%	79.8% (active)	-2%	-53%	90% (active)
Cc1cc(C)c([O-])c(-[n+]2c(-c3ccccc3)cc(-c3ccccc3)cc2-c2ccccc2)c1	14%	14%	90.8% (active)	1%	1%	92.5% (active)	22%	22%	91% (active)	-8%	-8%	89.8% (active)	-2%	-2%	92.2% (active)	3%	3%	89.7% (active)
O=C(Nc1ccc(NC(=O)Nc2cc(C(=O)Nc3ccc(C4=NCCN4)cc3)ccc2C(=O)Nc2ccc(C3=NCCN3)cc2)cc1)Nc1cc(C(=O)Nc2ccc(C3=NCCN3)cc2)ccc1C(=O)Nc1ccc(C2=NCCN2)cc1	7%	-4%	95.5% (active)	0%	-6%	94.5% (active)	2%	-3%	95.9% (active)	-1%	1%	95% (active)	2%	16%	97% (active)	7%	-2%	96.5% (active)
CCCCCCCCCC(C)CC(=O)NCCCN(C)CCCCN(C)C (centres undefined) (tested in a mixture with another compound)	-24%	67%	88.8% (active)	26%	68%	80.2% (active)	35%	93% (active)	87% (active)	28%	27%	62.1%	-17%	86% (active)	90.2% (active)	34%	76% (active)	82.3% (active)
COc1ccc(-c2ccccc2)cc1SCCC(=O)O	3%	15%	79.7% (active)	-1%	21%	70.5% (active)	4%	32%	48.3%	-7%	17%	77.7% (active)	0%	10%	65.2%	-2%	20%	87% (active)
Nc1ccc(SC23CC4CC(CC(C4)C2)C3)cc1	1%	74% (active)	94.1% (active)	0%	42%	94.4% (active)	9%	78% (active)	96% (active)	-69%	61%	95.1% (active)	40%	33%	95.7% (active)	10%	91% (active)	89.2% (active)
CC(C)(C)c1ccc2c(c1)CNCCNCc1cc(C(C)(C)C)ccc1OCC1(CO2)COc2ccc(C(C)(C)C)cc2CNCCNCc2cc(C(C)(C)C)ccc2OC1	99% (active)	92% (active)	89% (active)	99% (active)	94% (active)	90% (active)	99% (active)	92% (active)	92.2% (active)	99% (active)	92% (active)	89.5% (active)	98% (active)	91% (active)	89% (active)	98% (active)	92% (active)	88.2% (active)
